Screening data from PubChem BioAssay.
ALR inh = inhibitors of human sulfhydryl oxidase ALR. P55789. purified ALR, DTT oxidation, H2O2 HRP-luminol luminescence. inhibition, % (concentration not given with the values). 290,000 tested, 3.8% active. AID 485317;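 active = mean replicate inhibition above about 79%, with every replicate also reaching it, limit read from the data; inconclusive = only one of the two criteria met; inactive = mean below limit and not every replicate reaching it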
Target sequence (P55789 whole entry, looked up): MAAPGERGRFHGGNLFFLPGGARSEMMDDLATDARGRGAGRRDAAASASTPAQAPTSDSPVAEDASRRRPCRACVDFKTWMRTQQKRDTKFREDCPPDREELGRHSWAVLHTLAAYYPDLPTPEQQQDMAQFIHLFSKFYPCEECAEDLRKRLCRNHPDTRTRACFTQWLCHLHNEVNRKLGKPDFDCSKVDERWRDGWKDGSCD
UBC9 SUMO inh = SUMOylation inhibition; inhibition, % at 35 µM; 290,000 tested, 0.36% active; P63279; HTRF SUMOylation assay, SAE1/SAE2 + UBC9, in vitro; AID 2006; in the data active = inhibition above about 50%, passing the limit was not always enough; inconclusive = no clear call, values can overlap the other calls
PABP polyA inh = blocks human PABP binding to poly(A) RNA | fluorescence polarization | inhibition, % at 35 µM | 290,000 tested, 1% active | AID 2014;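 also: calls also rest on retests at 20 µM and on dose response follow-up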
eIF4H FP inh = inhibitors of RNA binding by human eIF4H | eIF4H fluorescence polarization binding assay | inhibition, % at 35 µM | 290,000 tested, 0.94% active | AID 2012;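 also: calls also rest on retests at 20 µM and on dose response follow-up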
Efflux pump inh = inhibitors of Candida antifungal efflux pumps expressed in yeast; S. cerevisiae Candida pump triplex, Nile Red efflux; inhibition, % at 10 µM; 330,000 tested, 0.44% active;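 active = plate passing quality check with inhibition over a set limit, or well fluorescence over plate mean plus 4 SD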;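 also: Nile Red retained in pooled yeast measured as flow cytometry median fluorescence; 0% = buffer negative control and 100% = Enniatin B positive control; higher means more Nile Red kept so more efflux inhibition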
PABP1 MLLE inh = inhibitors of microRNA-mediated deadenylation, human PABP1 MLLE binding; GST-MLLE / FITC-PAM2 fluorescence polarization; 360,000 tested, 0.36% active; P11940; inhibition, % at 20 µM; in the data active = inhibition above about 35%, passing the limit was not always enough;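 also: plate controls were DMSO wells with GST-MLLE for no effect and wells lacking GST-MLLE protein for full effect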
* = called active by the depositor; ? = inconclusive; . = no result shown; + = active, no number; ! = a repeat was not active. Hits are enriched below; roughly 4.7% of the tested compounds scored in any of these assays. Unless noted, no rule for the calls is given here.

SMILES	ALR inh	UBC9 SUMO inh	PABP polyA inh	eIF4H FP inh	Efflux pump inh	PABP1 MLLE inh
CC(C)CN(CC(C)C)c1nn[nH]n1	.	.	.	.	.	7
CCC1=C(OC(=O)N(CC)CC)N2C(=O)OC(=NCCOC)[C@]2(Cc2ccccc2)[C@H]2C1=CC[C@H]1C(=O)N(CC(=O)OC)C(=O)[C@H]12	-21	1	21	6	0	13
CCc1c(O)nc(SCC(=O)Nc2ccccc2OC)n(-c2ccccc2C)c1=O	36	.	.	.	0	46*
COc1ccccc1OC(=O)CCN1c2ccccc2Sc2ccccc21	88*	-10	-2	9	0	0
CC(C)CC(=O)Nc1ccccc1N1CCOCC1	-7	3	2	-2	0	12
CN1CCc2c(sc3c2C(=O)NC(c2ccc(-c4ccc(Cl)cc4)o2)N3)C1 (configuration not stated)	91*	6	42	?	0	-134
CCOC(=S)SCC(=O)Nc1nc(C)c(C)s1	98*	-22	-2	-6	0	27
O=C(O)c1ccccc1SC1CC(=O)N(c2cccc3ccccc23)C1=O (configuration not stated)	.	-27	-2	0	.	40*
CC(C)n1c(NCc2nc3ccccc3n2C)nc2ccccc21	43	11	-3	-1	0	13
Cn1c(CNc2ccc(O)cc2)nc2ccccc21	99*	60	?	?	0	22
O=C(O)c1cn[nH]c1-c1cccc([N+](=O)[O-])c1	-15	6	-12	98*	0	10
O=C(c1ccc(CS(=O)Cc2ccccc2Cl)o1)N1CCN(c2cccc(Cl)c2)CC1 (configuration not stated)	99*	-2	-3	-12	0	-1
Cc1nnc(SCC(=O)c2ccc(Cl)cc2)n(N)c1=O	99*	9	-7	3	1	19
CC(C)Cn1c(N)c(C(=O)NCC2CCCO2)c2nc3ccccc3nc21 (configuration not stated)	10	101	8	6	0	-25
C=CCOc1ccccc1/C=c1\sc2nc(=O)c(C)nn2c1=O	11	-2	-3	69*	0	16
CCN(CC)c1ccc(NC(=O)CN2CCN(CC(=O)Nc3ccccc3F)CC2)cc1	99*	-12	-20	-2	0	-9
COc1ccc(C=CC(=O)c2ccc([N+](=O)[O-])cc2)cc1	.	.	.	.	.	-31
CCC(=NCCc1ccc(OC)c(OC)c1)C1=C(O)CC(C)(C)CC1=O	-4	11	60	+	0	-1
c1cnc(N2CCN(Cc3ccc4c(c3)OCO4)CC2)nc1	8	4	62*!	51*!	0	2
COC(=O)CCCC(=O)OC	.	.	.	.	0	-15
CC(C)CCN1CCC[C@]2(N[C@H](c3ccc(C(F)(F)F)cc3)[C@@H]3C(=O)N(Cc4ccccc4)C(=O)[C@@H]32)C1=O	.	.	.	.	.	4
COc1ccc(Nc2nc3ccccc3n2C)cc1	77*	13	2	6	0	19
COC(=O)C1=C(C)NC(=O)/C1=C\c1cc(C)n(-c2ccc(F)cc2)c1C	-33	28	43	30	0	5
CCN(C(=O)CSc1ccc2c(c1)OCCO2)C1CCS(=O)(=O)C1 (configuration not stated)	92*	4	1	-8	0	37
COc1ccc([C@H]2CC(=O)C=C(c3cccc(NC(C)=O)c3)C2)cc1	-13	.	.	.	0	5
SMILES	ALR inh	UBC9 SUMO inh	PABP polyA inh	eIF4H FP inh	Efflux pump inh	PABP1 MLLE inh
Cc1ccc(OCCSc2nc3ccccc3n2CC(=O)O)cc1C	6	-2	10	-3	0	-3
CC(C)C(NS(=O)(=O)c1ccccc1)C(=O)OCc1cc([N+](=O)[O-])cc2c1OCOC2 (configuration not stated)	2	-6	-1	6	0	-7
CCCCCCC(=O)N(O)C1CC(=O)N(c2ccc(C)cc2)C1=O (configuration not stated)	-2	8	-13	-9	0	44*
Nc1ccc2nc(N)sc2c1	.	.	.	.	.	5
O=C(CSC1=NCCN1)Nc1cccc([N+](=O)[O-])c1	99*	-17	-1	-9	0	18
O=C(N/N=C/c1ccccc1)C(=O)N/N=C/c1ccccc1	-2	18	-4	7	0	2
COc1cc(C=C2C(=O)c3ccccc3C2=O)cc(OC)c1	.	12	4	4	0	23
NC(=O)C1CCN(CC(=O)Nc2ccccc2Sc2ccc(Cl)cc2)CC1	87*	-9	1	0	0	-4
O=C(CNc1ccc(Br)cc1)NC(=O)NC1CCCCC1	.	.	.	.	.	-3
O=C(O)Cn1c(SCc2cccc3ccccc23)nc2ccccc21	98*	20	12	-7	0	-16
Cc1ccc(-c2nc(CS(=O)CC(=O)NCc3ccco3)c(C)o2)cc1 (configuration not stated)	99*	8	-1	-7	0	-3
CCOc1ccccc1NC(=O)CCC(=O)Nc1nnc(C2CCCCC2)s1	-4	-19	-11	-5	0	-4
Cc1[nH]c2ccccc2c1N=Nc1cccc(C(=O)O)c1	98*	0	-8	-5	0	-11
COc1ccc(NC(=O)C=C(C)C)cc1Cl	6	6	-1	-5	0	-13
N#CCCN(C(=O)CSc1ccc2c(c1)OCCO2)c1ccccc1	89*	-7	-6	9	0	41*
O=c1nc(/C=C/c2cc([N+](=O)[O-])ccc2Cl)cc(C(F)(F)F)[nH]1	14	18	26	-6	0	8
O=C(Nc1nc(=O)c2ccccc2s1)c1ccc(Cl)cc1	-4	-15	-21	1	0	9
O=c1nc(Nc2cccc(Cl)c2)oc2cc(Cl)oc(=O)c12	.	10	26*	58	0	-17
NS(=O)(=O)c1ccc(NNC(=O)c2ccccc2)cc1	-8	15	-8	-4	0	4
CCCCCCN1C[C@H](O)[C@@H](n2cc(COC(=O)c3ccccc3)nn2)C[C@@H]1c1ccccc1	.	.	.	.	.	1
